# Results filed as inconclusive are left out. Entries that show only a call come without a potency. The source made the active and inactive calls. Calls come from the whole dose curve; as a rule, active = well fitted cell-killing curve with a large enough effect; inconclusive = small, poorly fitted or top-dose-only effect, or effect the other way; inactive = flat fitted curve, though single readings scatter.
# Test system: JEG-3
# Test: Primary qHTS to identify gynecologic anti-cancer compounds using libraries of approved drugs and bioactive compounds (AID 1345084); note: nearly all actives have a fitted effect of over 55% in size
# Details: Gynecologic cancer cell panel viability, ATPlite luminescence, 48 h; series mostly up to 57.5 µM
# Procedure, shortened: (§1)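 ATP-based viability (ATPlite), 1,000 cells/well, 16 h pre-incubation, 48 h compound at 37 C, 5% CO2, 15 min RT before read.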
SMILES,Potency,"activity change, negative = cytotoxicity"
C[C@@H](C1=C(CCN(C)C)Cc2ccccc21)c1ccccn1,inactive,
O=C1OC2(c3ccccc31)c1cc(I)c(O)c(I)c1Oc1c2cc(I)c(O)c1I,inactive,
CCOCCn1c(C2CCN(CCc3ccc(C(C)(C)C(=O)O)cc3)CC2)nc2ccccc21,inactive,
O=C(Oc1ccccc1)c1cccc(C(=O)Oc2ccccc2)c1,inactive,
CCc1cc2cc(OC)c(OC)cc2c(Cc2ccccc2)n1,inactive,
CCOc1ncc(F)c(=O)[nH]1,inactive,
COCCOCC(OC)OC,inactive,
O=C(O)c1ccc(OCCN2CCCCC2)cc1,inactive,
Oc1ccccc1,inactive,
O=C(OCCN1CCOCC1)c1cccnc1Nc1cccc(C(F)(F)F)c1,inactive,
O=C(O)c1ccccc1Nc1cc(Cl)ccc1C(=O)O,inactive,
COc1ccc2cc(C=O)ccc2c1,inactive,
COc1ccc2c(c1)c(CC(=O)OC/C=C(\C)CC/C=C(\C)CCC=C(C)C)c(C)n2C(=O)c1ccc(Cl)cc1,inactive,
O=C(O)[C@@H](O)[C@H](O)[C@H](O)[C@@H](O)C(=O)O,inactive,
CNC(=O)c1c(I)c(NC(C)=O)c(I)c(C(=O)O)c1I,inactive,
NCC[C@H](O)C(=O)N[C@@H]1C[C@H](N)[C@@H](O[C@H]2O[C@H](CN)[C@@H](O)[C@H](O)[C@@H]2O)[C@H](O)[C@@H]1O[C@H]1O[C@H](CO)[C@@H](O)[C@H](N)[C@@H]1O,,1.19% [at 0.462 µM] (inactive)
O=C1Cc2cc(Cl)ccc2N1,inactive,
CN(C)CCOC1=Cc2ccccc2Sc2ccc(Cl)cc21,inactive,
CCCCC(CC)CNC(=O)CC(C)OC(=O)CCC(=O)O (configuration not stated),inactive,
C[C@@H]1CCC[C@H](C)N1CCCC(O)(c1ccccc1)c1ccccn1 (some centres not stated),inactive,

SMILES,Potency,"activity change, negative = cytotoxicity"
O=C1CCCc2c(O)cccc21,inactive,
C=CCOc1cc(Cl)ccc1C(=O)NCCN(CC)CC,inactive,
Cc1onc(-c2ccccc2)c1C(=O)Cl,inactive,
CCCCCCOC(=O)NC(=N)c1ccc(NCc2nc3cc(C(=O)N(CCC(=O)OCC)c4ccccn4)ccc3n2C)cc1,inactive,
CCN1CCN(C(=O)N[C@@H](C(=O)N[C@@H]2C(=O)N3[C@@H]2SC(C)(C)[C@H]3C(=O)O)c2ccccc2)C(=O)C1=O,inactive,
Nc1nc2ccccc2n1Cc1ccc(F)cc1,inactive,
Oc1ccc(CCNCCCCCCNCCc2ccccc2)cc1O,inactive,
CCOC(=O)c1cc(=O)c2c(OCC(COc3cccc4oc(C(=O)OCC)cc(=O)c34)OC(=O)[C@@H](N)CCCCN)cccc2o1,inactive,
CC(C)C(=O)Nc1cccc(C(F)(F)F)c1,inactive,
C=C(C)C(=O)OCC(O)CO (configuration not stated),inactive,
CCCCN(CCN(CCCC)C(=O)N1CCOCC1)C(=O)N1CCOCC1,inactive,
CC(Oc1c(Cl)cccc1Cl)C1=NCCN1 (configuration not stated),inactive,
CC(=O)OC/C=C(C)/C=C/C=C(C)/C=C/C1=C(C)CCCC1(C)C,inactive,
CC(C)(C)CC(=O)OCC(=O)[C@@]1(O)CC[C@H]2[C@@H]3CCC4=CC(=O)C=C[C@]4(C)[C@H]3[C@@H](O)C[C@@]21C,inactive,
Cc1ccc(/C=N/n2c(-c3ccccc3)csc2=S)cc1,inactive,
CO[C@@H]1[C@@H](O[C@@H]2O[C@H](C)[C@@H](O[C@H]3C[C@@](C)(O)[C@@H](O)[C@H](C)O3)[C@H](N(C)C)[C@H]2O)[C@@H](CC=O)C[C@@H](C)[C@@H](O[C@@H]2CC[C@H](N(C)C)[C@@H](C)O2)/C=C/C=C/C[C@@H](C)OC(=O)C[C@H]1OC(C)=O,inactive,
N#CSCC(=O)O,inactive,
Cc1ccc(CCn2c3c(c4cc(Cl)ccc42)CN(C)CC3)cn1,inactive,
CO/N=C(/C(=O)N[C@@H]1C(=O)N2C(C(=O)OCOC(=O)C(C)(C)C)=C(C)CS[C@H]12)c1csc(N)n1,inactive,
CC(C)Cc1ccc(C(C)C(=O)OCc2ccccn2)cc1 (configuration not stated),inactive,

# Test system: OV90
# Test: as above
# Details: Gynecologic cancer cell panel viability, ATPlite luminescence, 48 h; series mostly up to 57.5 µM
# Procedure, shortened: as §1
SMILES,Potency,"activity change, negative = cytotoxicity"
O=C1OC2(c3ccccc31)c1cc(I)c(O)c(I)c1Oc1c2cc(I)c(O)c1I,inactive,
CCOCCn1c(C2CCN(CCc3ccc(C(C)(C)C(=O)O)cc3)CC2)nc2ccccc21,inactive,
O=C(Oc1ccccc1)c1cccc(C(=O)Oc2ccccc2)c1,inactive,
CCc1cc2cc(OC)c(OC)cc2c(Cc2ccccc2)n1,inactive,
CCOc1ncc(F)c(=O)[nH]1,inactive,
COCCOCC(OC)OC,inactive,
O=C(O)c1ccc(OCCN2CCCCC2)cc1,inactive,
Oc1ccccc1,inactive,
COc1ccc2cc(C=O)ccc2c1,inactive,
COc1ccc2c(c1)c(CC(=O)OC/C=C(\C)CC/C=C(\C)CCC=C(C)C)c(C)n2C(=O)c1ccc(Cl)cc1,inactive,
O=C(O)[C@@H](O)[C@H](O)[C@H](O)[C@@H](O)C(=O)O,inactive,
CNC(=O)c1c(I)c(NC(C)=O)c(I)c(C(=O)O)c1I,inactive,
NCC[C@H](O)C(=O)N[C@@H]1C[C@H](N)[C@@H](O[C@H]2O[C@H](CN)[C@@H](O)[C@H](O)[C@@H]2O)[C@H](O)[C@@H]1O[C@H]1O[C@H](CO)[C@@H](O)[C@H](N)[C@@H]1O,,-0.567% [at 0.462 µM] (inactive)
O=C1Cc2cc(Cl)ccc2N1,inactive,
CCCCC(CC)CNC(=O)CC(C)OC(=O)CCC(=O)O (configuration not stated),inactive,
C[C@@H]1CCC[C@H](C)N1CCCC(O)(c1ccccc1)c1ccccn1 (some centres not stated),inactive,

SMILES,Potency,"activity change, negative = cytotoxicity"
Cc1onc(-c2ccccc2)c1C(=O)Cl,inactive,
CCN1CCN(C(=O)N[C@@H](C(=O)N[C@@H]2C(=O)N3[C@@H]2SC(C)(C)[C@H]3C(=O)O)c2ccccc2)C(=O)C1=O,inactive,
Nc1nc2ccccc2n1Cc1ccc(F)cc1,inactive,
CCOC(=O)c1cc(=O)c2c(OCC(COc3cccc4oc(C(=O)OCC)cc(=O)c34)OC(=O)[C@@H](N)CCCCN)cccc2o1,inactive,
CC(C)C(=O)Nc1cccc(C(F)(F)F)c1,inactive,
C=C(C)C(=O)OCC(O)CO (configuration not stated),inactive,
CCCCN(CCN(CCCC)C(=O)N1CCOCC1)C(=O)N1CCOCC1,inactive,
CC(Oc1c(Cl)cccc1Cl)C1=NCCN1 (configuration not stated),inactive,
CC(=O)OC/C=C(C)/C=C/C=C(C)/C=C/C1=C(C)CCCC1(C)C,inactive,
CC(C)(C)CC(=O)OCC(=O)[C@@]1(O)CC[C@H]2[C@@H]3CCC4=CC(=O)C=C[C@]4(C)[C@H]3[C@@H](O)C[C@@]21C,inactive,
Cc1ccc(/C=N/n2c(-c3ccccc3)csc2=S)cc1,inactive,
CO[C@@H]1[C@@H](O[C@@H]2O[C@H](C)[C@@H](O[C@H]3C[C@@](C)(O)[C@@H](O)[C@H](C)O3)[C@H](N(C)C)[C@H]2O)[C@@H](CC=O)C[C@@H](C)[C@@H](O[C@@H]2CC[C@H](N(C)C)[C@@H](C)O2)/C=C/C=C/C[C@@H](C)OC(=O)C[C@H]1OC(C)=O,inactive,
N#CSCC(=O)O,inactive,
Cc1ccc(CCn2c3c(c4cc(Cl)ccc42)CN(C)CC3)cn1,inactive,
CO/N=C(/C(=O)N[C@@H]1C(=O)N2C(C(=O)OCOC(=O)C(C)(C)C)=C(C)CS[C@H]12)c1csc(N)n1,inactive,
CC(C)Cc1ccc(C(C)C(=O)OCc2ccccn2)cc1 (configuration not stated),inactive,
